# Experimental data published in PMC4336329 (PLoS ONE, 2015).
# About 14,000 (4.5%) of roughly 310,000 compounds showed an effect of 50% or more. The effect is printed as a negative number. The full list was thinned out, with strong results kept by preference.
# Biological target: human ether-à-go-go-related gene (hERG) potassium channel (human, UniProt Q12809)
# Assay: primary screen, population patch clamp on CHO cells stably expressing hERG; higher = less effect of the substance
# 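Also: peak tail current of the secondary pulse compared with the same well before compound.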
# Chain of human ether-à-go-go-related gene (hERG) potassium channel (Q12809 whole entry, looked up): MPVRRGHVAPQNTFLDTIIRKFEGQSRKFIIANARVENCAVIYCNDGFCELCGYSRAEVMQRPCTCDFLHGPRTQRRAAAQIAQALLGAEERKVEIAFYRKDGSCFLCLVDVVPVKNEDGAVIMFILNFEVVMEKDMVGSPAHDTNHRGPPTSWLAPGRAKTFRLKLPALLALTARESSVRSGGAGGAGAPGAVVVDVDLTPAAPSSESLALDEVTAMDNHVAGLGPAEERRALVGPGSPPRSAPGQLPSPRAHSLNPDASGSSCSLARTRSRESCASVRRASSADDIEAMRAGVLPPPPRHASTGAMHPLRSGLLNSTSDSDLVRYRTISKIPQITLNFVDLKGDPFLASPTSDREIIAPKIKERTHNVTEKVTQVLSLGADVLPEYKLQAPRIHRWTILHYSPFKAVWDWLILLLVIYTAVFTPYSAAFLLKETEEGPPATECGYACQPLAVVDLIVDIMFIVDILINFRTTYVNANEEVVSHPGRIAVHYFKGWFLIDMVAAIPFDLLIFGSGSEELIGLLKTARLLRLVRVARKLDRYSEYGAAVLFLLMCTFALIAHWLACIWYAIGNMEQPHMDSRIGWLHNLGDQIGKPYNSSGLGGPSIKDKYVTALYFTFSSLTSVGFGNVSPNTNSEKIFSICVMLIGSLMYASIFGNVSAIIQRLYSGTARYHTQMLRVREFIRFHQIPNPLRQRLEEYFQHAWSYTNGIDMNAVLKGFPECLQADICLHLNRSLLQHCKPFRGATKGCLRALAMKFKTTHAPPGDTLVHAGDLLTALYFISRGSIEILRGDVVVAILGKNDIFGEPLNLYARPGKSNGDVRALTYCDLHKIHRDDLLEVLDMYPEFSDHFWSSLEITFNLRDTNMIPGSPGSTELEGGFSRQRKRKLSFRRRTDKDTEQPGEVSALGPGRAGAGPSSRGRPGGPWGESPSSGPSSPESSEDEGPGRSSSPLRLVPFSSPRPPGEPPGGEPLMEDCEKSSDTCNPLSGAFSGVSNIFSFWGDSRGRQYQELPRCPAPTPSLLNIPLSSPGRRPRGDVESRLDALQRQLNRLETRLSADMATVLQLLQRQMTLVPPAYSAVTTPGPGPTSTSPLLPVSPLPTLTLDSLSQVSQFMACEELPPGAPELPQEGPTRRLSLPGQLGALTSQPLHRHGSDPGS
row,SMILES,"hERG current change (%, negative = inhibition) at 10uM"
1,Cc1ccc(Nc2nc(Oc3ccc(OCc4ccccc4)nn3)nc(N3CCOCC3)n2)cc1,3.53%
2,O=C(CNS(=O)(=O)c1ccc(Br)cc1)N1CCN(Cc2ccccc2)CC1,-17.2%
3,CCOC(=O)N1CCC(NC(=O)CCC(=O)N2CCOc3ccccc32)CC1,8.3%
4,Cc1ccc(-c2nnc3c4ccccc4c(C)nn23)cc1S(=O)(=O)N1CCN(C)CC1,-6.7%
5,COCCC(=O)N1CCC(C(=O)Nc2ccc(Oc3ccccc3)nc2)CC1,17.6%
6,Cc1nc(-c2ccc(F)cc2)c(CC(=O)Nc2cccc(S(=O)(=O)N3CCOCC3)c2)s1,-15.8%
7,C/C(=N\NC(=O)c1cccc(F)c1)c1cccc(NC(=O)c2ccc(F)cc2)c1,13%
8,O=C(C1CCN(S(=O)(=O)c2ccc(Cl)cc2)CC1)N1CCN(c2ccccn2)CC1,-64.7%
9,CC(C)Cc1ccc(CN2CCCC(NC(=O)CCN3CCCO3)C2)cc1 (stereo not shown),-43.4%
10,O=C(CCCc1ccccc1)NCCCc1ccccc1,-10.9%
11,O=C(CCc1nc2ccccc2c(=O)[nH]1)NNC(=O)COc1cccc(F)c1,-1.88%
12,Cc1ccc(C(=O)Nc2nnc(-c3ccc(C(C)(C)C)cc3)s2)cc1,4.81%
13,O=C(NCCCN1CCOCC1)c1ccc(CS(=O)(=O)Cc2ccc(Cl)cc2)o1,4.4%
14,COc1ccc(CNC(=O)CN(Cc2ccc(Cl)cc2)S(C)(=O)=O)cc1,-45.4%
15,C[C@H](NC(=O)c1cc2cc(Cl)ccc2n1C)C(=O)N1CCC[C@H]1C(=O)O,13.7%
16,CC(NCc1ccc([N+](=O)[O-])cc1)C1COc2ccccc2O1.O=C(O)C(=O)O (stereo not shown),-66.2%
17,O=C(c1ccc([N+](=O)[O-])s1)N1CCc2ccccc2C1,13%
18,COc1ccc(CN2CCN(CC(O)Cn3c4ccccc4c4ccccc43)CC2)cc1 (stereo not shown),-75.2%
19,CC1(c2nnc(Cc3ccccc3)o2)CC(c2ccccc2F)=NO1 (stereo not shown),-12.6%
20,NCCCC[C@H]1NC(=O)[C@H](CCC(=O)O)NC(=O)c2cc([N+](=O)[O-])cc(I)c2OCC[C@@H](C(N)=O)NC1=O,26.6%
21,COc1ccc(NC(=O)CN(C)CC(=O)Nc2sc3c(c2C(N)=O)CCC3)cc1,-79%
22,COc1ccc(OC)c(NC(=O)c2ccc(Cl)cc2)c1,-5.32%

row,SMILES,"hERG current change (%, negative = inhibition) at 10uM"
1,CC(C)(C)c1ccc(OCCNC(=S)NC(=O)c2cccnc2)cc1,-16.3%
2,COc1cc(/C=C/CO)cc(OC)c1OC/C=C(\C)CCC=C(C)C,1.34%
3,CCN1CCN(C(CNS(=O)(=O)c2ccc(OC)c(C)c2)c2cccnc2)CC1 (stereo not shown),-70.2%
4,O=C(Cn1[nH]c(=O)c2ccccc2c1=O)OCC(=O)c1ccccc1Cl,-0.463%
5,O=C(CCC(=O)c1ccccc1)NCc1cccc(C(F)(F)F)c1,4.89%
6,O=C(CCC1CCCN(c2ncccn2)C1)NCc1ccc(F)c(F)c1 (stereo not shown),-40.8%
7,Cc1cccc(NC(=O)N2CCN(Cc3ccccc3)CC2)c1,8.14%
8,CN1C(N)=NC(=O)/C1=C\c1ccc(Br)cc1,8.35%
9,C=CCOC(=O)C1=C(C)NC(SCC(=O)Nc2ccccc2)=C(C#N)C1c1ccco1 (stereo not shown),-15.1%
10,O=C(Cc1ccccc1)N1CCC(c2nc3ccccc3[nH]2)CC1,-18.9%
11,Cc1ccnc(NS(=O)(=O)c2ccc(NS(=O)(=O)Cc3ccccc3)cc2)n1,9.43%
12,COc1cccc2c1OCC(CN1CCN(C3CCCCC3)C(CCO)C1)=C2 (stereo not shown),-17%
13,CC(OC(=O)c1ccc(Cl)c(S(=O)(=O)N2CCOCC2)c1)C(=O)NC1CCCCC1C (stereo not shown),-35.9%
14,CC(C)OCC1CC(CC(=O)Nc2ccc([N+](=O)[O-])cc2)C(=O)O1 (stereo not shown),-34.1%
15,O=C(Nc1cccc(F)c1)C1C2C=CC3(CN(CCCN4CCOCC4)C(=O)C13)O2 (stereo not shown),-8.87%
16,CCC[N+]1(CC#CCC(c2ccccc2)c2ccccc2)CCCCC1.[Br-],-66.7%
17,Cn1cc(/C=C2\SC(=S)N(NC(=O)c3ccccc3)C2=O)c2ccccc21,10.6%
18,CCc1ccc(-c2cc(C)no2)cc1S(=O)(=O)N1CCN(c2ccc(C(C)=O)cc2)CC1,-4.32%
19,COc1ccc(N2CCN(S(=O)(=O)c3ccc4c(c3)N(C(C)=O)CCO4)CC2)cc1,-18.4%
20,CSc1ccc(C(=O)C2CCCN(Cc3cccn3-c3cccnc3)C2)cc1 (stereo not shown),-65.1%
21,Fc1ccccc1NC(=S)N(CCN1CCCCCC1)Cc1cccs1,-53%
22,O=C(NC(=S)NCCCN1CCOCC1)c1ccc([N+](=O)[O-])cc1,-33.4%

row,SMILES,"hERG current change (%, negative = inhibition) at 10uM"
1,CCOC(=O)c1cc2ccccc2nc1C,5.32%
2,O=C(Nc1ccccc1)c1cc(-c2ccccc2Cl)no1,-4.91%
3,CC(Cc1n[nH]c(=S)n1N)c1ccccc1 (stereo not shown),19.8%
4,Cc1cc(C)n2nc(C)c(-c3ccc(Cl)cc3)c2n1,27.1%
5,Cc1ccc(OCC(=O)N(Cc2ccc(C)o2)C2CCS(=O)(=O)C2)cc1 (stereo not shown),-52.3%
6,CC(C1CCN(Cc2cn(C)nc2-c2cccc(Cl)c2)CC1)N1CCOCC1 (stereo not shown),-26.9%
7,CN1CCN(S(=O)(=O)c2ccc(NC(=O)c3ccccc3Cl)cc2)CC1,8.9%
8,Cl.c1ccc2c(c1)oc1c(NCCN3CCOCC3)ncnc12,-5.4%
9,CC1CCCN(CCCNC(=O)C2CC(=O)N(c3ccc(F)c(Cl)c3)C2)C1 (stereo not shown),-37.9%
10,CCOc1cc(N2CCOCC2)c(OCC)cc1NC(=O)CN1C(=O)NC(CC(C)C)C1=O (stereo not shown),-70.4%
11,CCn1c(=O)cc(OCC(=O)NC(C)c2ccc3c(c2)OCCO3)c2ccccc21 (stereo not shown),-4.48%
12,COc1ccc(CCN2C(=O)c3ccccc3NC2c2cc(Cl)c(O)c(OC)c2)cc1 (stereo not shown),-4.85%
13,O=C(NCc1ccccc1)C1CCCN(c2cnccn2)C1 (stereo not shown),-28.9%
14,CCC1CSC(Nc2ccc(C(=O)/C=C/c3ccc(Br)cc3)cc2)=N1 (stereo not shown),0.372%
15,C#CCOC(=O)CCCNc1ccc([N+](=O)[O-])cc1[N+](=O)[O-],-51.1%
16,Cc1c(OCc2ccc([N+](=O)[O-])cc2)ccc2c3c(c(=O)oc12)CCC3,0.652%
17,COc1ccc2nc(NCc3ccccc3)[nH]c2c1,-25.4%
18,CCOc1cc(S(=O)(=O)n2cnc(C)c2)ccc1Cl,-8.24%
19,NC(=O)c1ncc(C(F)(F)F)cc1Oc1ccc(C(F)(F)F)cc1,24.9%
20,Cc1nc2sc3c(c2c2nnc(SCC(=O)NCc4ccco4)n12)CCCC3,-28.2%
21,COc1ccc(C2NC(=O)Cc3cc(OC)c(OC)cc32)cc1OC (stereo not shown),5.46%
22,O=C(CSc1nc2c(sc3ccccc32)c(=O)n1Cc1ccccc1)NCC1CCCO1 (stereo not shown),16.8%

row,SMILES,"hERG current change (%, negative = inhibition) at 10uM"
1,O=C(Nc1cccc(S(=O)(=O)N2CCCCCC2)c1)C1CCN(C(=O)c2ccc(F)cc2)CC1,-88%
2,Cn1c(=O)c2c(-c3ccc(C(C)(C)C)cc3)n(N3CCOCC3)cc2n(C)c1=O,-26.7%
3,N#CCSc1nnc(C2CCCCC2)n1Cc1ccccc1,-11.6%
4,COc1ccc(C(c2nnnn2Cc2ccccc2)N2CCN(c3nc4ccccc4s3)CC2)cc1OC.Cl (stereo not shown),-58.4%
5,O=C(CSc1nc2cc(Cl)ccc2c(=O)n1Cc1ccco1)Nc1ccc(S(=O)(=O)N2CCOCC2)cc1,-13.6%
6,S=c1nc(C2CCCCC2)n(-c2ccccc2)[nH]1,15.6%
7,CC(C)Cn1c(N)c(C(=O)COC(=O)c2ccc3ccccc3n2)c(=O)n(C)c1=O,-59.9%
8,c1ccc(-n2cc(CN3CCC(N4CCOCC4)CC3)c(-c3ccc4c(c3)OCO4)n2)cc1,-50.8%
9,COc1ccc(CCNC(=O)c2ccc(CN3CCC(Cc4ccccc4)CC3)cc2)cc1,-15.6%
10,Cc1cc(Br)ccc1OCCCCNCCO.O=C(O)C(=O)O,-28.1%
11,NC(=O)C1CCN(C2=C(NS(=O)(=O)c3ccc(Br)cc3)C(=O)c3ccccc3C2=O)CC1,-72.1%
12,CCOC(=O)c1cc(C(=O)n2cc(Cl)cn2)nn1C,10.6%
13,Cc1c(C(=O)N/N=C/c2ccc(N3CCOCC3)cc2)nc2ccccn12,-1.87%
14,COc1ccc(-c2ccc(NS(=O)(=O)c3cc([N+](=O)[O-])ccc3C)cc2)nn1,-25.5%
15,COc1cc2[nH]c3ccccc3c2cc1C,2.45%
16,O=C(C1=C(O)C(=O)N(CCN2CCOCC2)C1c1ccc(Cl)cc1)c1cc2ccccc2o1 (stereo not shown),10.3%
17,COc1cc(NC(=O)CSc2nc(C)c(C)c(C)n2)c(C)cc1[N+](=O)[O-],0.898%
18,CCOc1ccc(CN2CCN(Cc3cc4c(cc3Cl)OCO4)CC2CCO)cc1 (stereo not shown),-73.3%
19,CCOCCCNC(=S)N1CCCN(c2nc3cc(C)cc(C)c3cc2C#N)CC1,-55.6%
20,CCN1C(=O)[C@@H]2[C@@H](c3ccc(SC4CCCCC4)c(OC)c3)N3CCC[C@@]3(C(=O)OC)[C@@H]2C1=O.O=C(O)C(F)(F)F,-56%
21,Cc1ccc(S(=O)(=O)Oc2ccc(/C=N/N=C3/NC(=O)C(CC(=O)O)S3)cc2)cc1[N+](=O)[O-] (stereo not shown),24%
22,O=C(NCCS(=O)(=O)NCc1ccc(F)cc1)c1ccc2c(c1)OCO2,-39.8%
